Experimental data from PubChem BioAssay (NCI).
About 79,000 compounds went through this panel and 15% of them were active in at least one assay; those are over-represented in the sample as a whole. Rule as the data show it: active = growth inhibition above about 70%; inactive = the rest.

Assays:
[1] = NCI Yeast Anticancer Drug Screen. Data for the rad50 strain (AID 155);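 also: 0% = growth of vehicle-only cultures of the same strain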; settings: S. cerevisiae rad50 strain growth inhibition; at 50.0 µM; stronger effect = higher value
Method in brief: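 Growth of the mutant yeast was measured after compound exposure and referenced to vehicle-treated cultures.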

[2] = NCI Yeast Anticancer Drug Screen. Data for the mec2-1 strain (AID 157); settings: S. cerevisiae mec2-1 strain, at 50.0 µM, stronger effect = higher value
Method in brief: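 Compounds were applied to mec2-1 yeast cells. Their growth was then compared with that of vehicle-treated cultures to give growth inhibition.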

[3] = NCI Yeast Anticancer Drug Screen. Data for the sgs1 mgt1 strain (AID 161);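 also: 0% = growth of cultures given vehicle only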; settings: S. cerevisiae sgs1 mgt1 strain, at 50.0 µM, stronger effect = higher value
Method in brief: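 Percent growth inhibition was derived by comparing compound-exposed mutant yeast with vehicle-exposed cultures. The strain carries alterations in DNA damage repair.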

[4] = NCI Yeast Anticancer Drug Screen. Data for the cln2 rad14 strain (AID 165);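 also: 0% = growth equal to vehicle treated cultures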; settings: S. cerevisiae cln2 rad14 strain, at 50.0 µM, stronger effect = higher value
Method in brief: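 Strain: cln2 rad14 yeast, altered in cell cycle control and DNA damage repair. Read-out: growth inhibition vs vehicle.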

[5] = NCI Yeast Anticancer Drug Screen. Data for the bub3 strain (AID 167); settings: S. cerevisiae bub3 mutant strain, at 50.0 µM, stronger effect = higher value
Method in brief: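 Whole-cell yeast assay. The mutant strain was incubated with compounds, and growth inhibition was determined by comparison with vehicle-treated cells.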

[6] = NCI Yeast Anticancer Drug Screen. Data for the mlh1 rad18 strain (AID 175); settings: S. cerevisiae mlh1 rad18 strain growth inhibition; at 50.0 µM; stronger effect = higher value
Method in brief: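 A repair-deficient yeast strain is exposed to test compound, and growth is scored relative to vehicle-treated controls.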

Measured: growth inhibition

CCOC(=O)c1c(/N=C/c2cc(Br)ccc2O)sc2c1CCCC2
inactive: [1] 11.7% | [2] -7.8% | [3] 0.4% | [4] 12.9% | [5] -1.4% | [6] 10.7%

CCn1cnc2c(=O)n(C)c(=O)n(C)c21
inactive: [1] -31.8% | [2] -17.9% | [3] 4% | [4] -36% | [5] -0.55% | [6] -0.95%

CN(O)C(=O)c1ccccc1
inactive: [1] 5.45% | [2] -8.4% | [3] -6.35% | [4] 11.9% | [5] 15.1% | [6] 16.9%

C=C1C(=O)OC2CCCC(O)C12 (configuration not stated)
inactive: [1] 2.35% | [2] 2.45% | [3] -6.55% | [4] -39% | [5] -12.2% | [6] 1.9%

CC(C)CCCC(C)C1CCC2C3C=C(C(=O)O)C(C)(CCC(=O)O)C3CCC12C (configuration not stated)
inactive: [1] 45% | [2] 32% | [3] 42% | [4] 7.7% | [5] -2.15% | [6] 44.1%

c1ccc2c(-c3nn[nH]n3)nccc2c1
inactive: [1] 11.6% | [2] -16.2% | [3] -6.5% | [4] -16.9% | [5] -19.9% | [6] -10.9%

Cc1ccc(C(CCl)c2ccc(C)cc2)cc1
inactive: [1] -18.1% | [2] -1.45% | [3] -0.35% | [4] -36.5% | [5] -21.5% | [6] -2.95%

CCOC(=O)C1=C(Nc2ccc(F)cc2)C(=O)N(CC)C1
inactive: [1] 1.3% | [2] -15.3% | [3] 24.4% | [4] -6.45% | [5] 19.9% | [6] 21.4%

CC(O)C(N=Cc1nc(-c2ccccc2)oc1O)C(=O)O (configuration not stated)
inactive: [1] -3.25% | [2] -6.55% | [3] 0% | [4] 1.2% | [5] -0.15% | [6] 7.05%

CC(=O)N(C(C)=O)n1c(-c2ccccc2)n[nH]c1=O
inactive: [1] -7.55% | [2] -17.9% | [3] -14.3% | [4] 13.1% | [5] -10.1% | [6] 2.45%

O=[N+]([O-])c1ccc(OC2OC(CO)C(O)C(O)C2O)cc1 (configuration not stated)
inactive: [1] 31.2% | [2] -0.45% | [3] -4.7% | [4] 5.1% | [5] 24% | [6] 10.2%

Cc1cc(-n2cnc3c(N(CCO)CCO)ncnc32)ccc1[N+](=O)[O-]
inactive: [1] 10.1% | [2] -8.5% | [3] -3.95% | [4] -1.9% | [5] 0.5% | [6] -5.8%

CCCc1sc(NC(C)=O)nc1-c1ccccc1
inactive: [1] 1.2% | [2] 5.85% | [3] 15.2% | [4] 29.3% | [5] -9.7% | [6] 10.2%

Cn1c(=O)[nH]nc(Br)c1=O
inactive: [1] 2.55% | [2] -9.7% | [3] -9% | [4] -4.75% | [5] -4.6% | [6] -24.9%

COC(=O)C1(CC(=O)c2ccc(Cl)cc2Cl)NC(=S)NC(=O)C1C#N (configuration not stated)
inactive: [1] 19.4% | [2] 9.05% | [3] -8.2% | [4] 16.2% | [5] 4.45% | [6] 18.8%

O=NNc1ccnc(-c2cc(NN=O)ccn2)c1
inactive: [1] 22.2% | [2] 16.4% | [3] 6.3% | [4] -0.9% | [5] -12.5% | [6] 34%

COc1ccc(/C=C/C(=N\NC(=O)c2ccccc2)c2sc(Nc3ccc([N+](=O)[O-])cc3)nc2C)cc1OC
inactive: [1] -13.3% | [2] 2.5% | [3] 11.1% | [4] 22.8% | [5] 30.8% | [6] -9.85%

Cc1ncn(-c2ccccc2)c(=O)c1N=Cc1ccccc1
inactive: [1] -13.7% | [2] -17.1% | [3] -32.2% | [4] -8.85% | [5] -19.7% | [6] -10.3%

O=c1[nH]c2cc(Cl)ccc2nc1/C=C(\O)c1ccc(F)cc1
inactive: [1] 23.1% | [2] 17.6% | [3] 17.2% | [4] 8.2% | [5] -6.3% | [6] 27.4%

CSc1cc2c(cc1[N+](=O)[O-])C(=O)c1ccccc1-2
inactive: [1] -1.85% | [2] 5.75% | [3] 0.8% | [4] 0.6% | [5] 4.05% | [6] 5.6%

Clc1ccc2oc(N3CCOCC3)nc2c1
inactive: [1] 20.6% | [2] 23.6% | [3] 22% | [4] -13.4% | [5] 15.7% | [6] 4.1%

Nc1nc2c(c(-c3ccccc3Cl)n1)COC/C2=C\c1ccccc1Cl
inactive: [1] 15.7% | [2] 18.8% | [3] 54% | [4] 25.1% | [5] 41.1% | [6] 50%

C=CCOC(=O)OCCOC(=O)OCC=C
inactive: [1] 6.4% | [2] -4.7% | [3] -2.05% | [4] -1.55% | [5] 24.1% | [6] -1.55%

O=S(=O)(Cc1c(Cl)c(Cl)c(Cl)c(Cl)c1Cl)c1ccc(Cl)cc1
inactive: [1] 1.2% | [2] -0.6% | [3] -1.25% | [4] -17.8% | [5] 2.4% | [6] -2.4%

O=C(NNS(=O)(=O)c1ccccc1)c1cccc([N+](=O)[O-])c1
inactive: [1] -0.95% | [2] -18.8% | [3] 7.25% | [4] 8.2% | [5] 5% | [6] -11.4%

CCCCN(C=O)c1ccccc1
inactive: [1] 3.15% | [2] 9.65% | [3] 2.95% | [4] 7.15% | [5] -8.45% | [6] 27.9%

CCOC(=O)c1cnc(SC)nc1N
inactive: [1] 9.25% | [2] -8.1% | [3] -7.9% | [4] -2.1% | [5] 8.95% | [6] -3.5%

CC(=O)c1ccc(OC(=O)Nc2ccc(C)cc2)cc1
inactive: [1] -2.25% | [2] 27.3% | [3] 17.8% | [4] -6.2% | [5] 26.5% | [6] 15.6%

NC(Cc1ccccc1F)C(=O)O (configuration not stated)
inactive: [1] 5.95% | [2] -18.6% | [3] 5.4% | [4] 13.6% | [5] 4.9% | [6] 11.2%

CCCc1c(O)c2ccccc2[nH]c1=O
inactive: [1] 11.3% | [2] 11.7% | [3] -37.8% | [4] 14.7% | [5] 15.8% | [6] -8.3%

Nc1ccncc1CCc1ccccc1
inactive: [1] 5.5% | [2] -16.2% | [3] -2.05% | [4] 12.8% | [5] -18% | [6] 3.1%

CCOC1C[C@H]2C[C@H]3[C@@H]4CC=C5C[C@@H](OC(C)=O)CC[C@]5(C)[C@H]4CC[C@]3(C)C2=C(C)O1 (some centres not stated)
inactive: [1] 20.9% | [2] 12.7% | [3] 22.9% | [4] 36% | [5] 8.05% | [6] 20.6%

CC(C#N)OCCO (configuration not stated)
inactive: [1] 9.3% | [2] -2.3% | [3] 7.85% | [4] -1.85% | [5] -6.7% | [6] 5.15%

CC[n+]1c(C)sc2cc(Cl)c(-c3ccccc3)cc21
inactive: [1] 23.4% | [2] 17.2% | [3] 30.4% | [4] -6.25% | [5] -3.25% | [6] 34.1%

O=C(Nc1ccc(F)cc1)Nc1cccc(C(=O)O)c1
inactive: [1] 20% | [2] 7.9% | [3] 6.4% | [4] 7.6% | [5] 22.4% | [6] 12.2%

O=C(S)c1ccccc1Br
inactive: [1] 1.45% | [2] 0% | [3] 11.6% | [4] -54.9% | [5] -8% | [6] 3.8%

COC(=O)c1cc(-c2ccc(OC)cc2)[nH]c(=O)c1C#N
inactive: [1] 20.2% | [2] 21.1% | [3] 31.2% | [4] 20.4% | [5] 26.1% | [6] 27.9%

COC(=O)C(C(=O)C(=O)Nc1ccc(Br)cc1)c1nc2ccc(Cl)cc2[nH]c1=O (configuration not stated)
inactive: [1] -11% | [2] -5.1% | [3] 21.9% | [4] 7.05% | [5] -1.55% | [6] 2.8%

Nc1ccc(Cn2ccc(=O)[nH]c2=O)cc1
inactive: [1] -14.4% | [2] 3.2% | [3] 0.25% | [4] -26.9% | [5] -11.2% | [6] -0.8%

CN1CCC2(C1)C1CC3CC(C1)CC2C3 (configuration not stated)
inactive: [1] 1.2% | [2] -13.9% | [3] -8.5% | [4] -7.3% | [5] 3.4% | [6] -9.35%

O=S1(=O)CCC(Br)c2ccccc2C1 (configuration not stated)
inactive: [1] 6.15% | [2] 21% | [3] -7% | [4] 14.2% | [5] 3.85% | [6] -5.4%

[N-]=[N+]=NC1=NNC2(C(=O)N1)c1ccccc1-c1ccccc12
inactive: [1] -6.35% | [2] -17.5% | [3] -22.9% | [4] -5.75% | [5] -30.1% | [6] -18.6%
